Results reported in PubChem BioAssay AID588342 (National Center for Advancing Translational Sciences (NCATS), 2011).
Among all 360,000 compounds or so, about 25,000 (6.9%) were called active. Inconclusive results (about 9%) are left out. The sample holds actives, similar compounds and a random draw of the others, so the mix is not that of the screen. Calls come from the whole dose curve; as a rule, active = well fitted inhibition curve with a large enough effect; inconclusive = small, poorly fitted or top-dose-only effect; inactive = flat fitted curve, though single readings scatter.

molecular target: Luciferin 4-monooxygenase (Photinus pyralis) (UniProt P08659); experiment: qHTS profiling assay for firefly luciferase inhibitor/activator using purifed enzyme and Km concentrations of substrates (counterscreen for miR-21 project); conditions: purified FLuc, luminescence inhibition; series mostly up to 57.5 µM; activity change, negative = inhibition: at the top concentration; note: nearly all actives have a fitted effect of over 55% in size;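 for activity change, negative = inhibition: plate controls were vehicle for no effect and reference inhibitor for full effect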
From the text: MLPCN Grant: 1 R21 NS059478-01 (miR-21 grant) Assay Provider: NCGC NCGC Assay Overview: Firefly (Photinus pyralis) luciferase is one of the most commonly used transcriptional reporters for a number of reasons. It is considered one of the more dynamically responsive reporters -that is, responsive to changes in reporter transcription - as it requires no post-translational modifications and is enzymatically active directly after protein synthesis (Wood, 1998). Additionally, the half-life of the luciferase protein is short relative to other reporter-gene products (Wood, 1995). Whereas reporters with long half-lives potentially allow for increased signal due to accumulation of reporter-gene product, once accumulated in the cell, dynamic changes in reporter-gene expression may be difficult to detect(Fan and Wood, 2007; Almond et al., 2004). It has been shown that wild-type P. pyralis luciferase has a half-life of approximately […] hours in mammalian cells (Thompson et al., 1991). Firefly luciferase reporter-gene assays are also generally considered one of the most sensitive assay types (Wood, 1995; Wood, 1998). Although light produced in a bioluminescence reaction is of lower intensity than that produced during fluorescence emission, this is offset by little to no background light inherent to luminescent assays. Thus the luciferase reporter can be expressed at much lower levels than fluorescent proteins while still providing robust signal. # However, it was initially observed, in 1991, by Thompson et al., that compounds that resemble the substrates of firefly luciferase (FLuc) can act as competitive inhibitors of the enzyme, and that these compounds, upon interaction with luciferase in the cell, can actually stabilize the protein and increase its half-life. Accumulated intracellular FLuc protein can be measured as an increase in luminescence signal, upon addition of detection reagents (which contain high concentrations of FLuc substrates) commonly used in high-throughput screening. In cell-based reporter gene assays that use FLuc as the reporter gene to quantitate the potential influence of a given compound against the target biology, this apparent increase in luminescence can mistakenly be interpreted as identification of a compound that is active against the target of interest. This is the case for the miR-21 FLuc reporter gene assay used to identify inhibitors of the miR-21 pathway (PubChem AID 2289) - compounds of interest will inhibit miR-21 biogenesis/expression or activity, and are identified by causing an increase in luminescence, due to increased FLuc translation. However, FLuc inhibitory compounds that stabilize the FLuc protein will give an identical read-out, making it difficult to distinguish compounds that are active against the target from those active against FLuc. Previous profiling work to determine the prevalence of compounds that affect FLuc enzymatic activity (PubChem AID 411) identified that ~3% of the MLSMR library (then at ~72K) inhibited FLuc. […] Since the MLSMR had grown to ~350K compounds, and since it was expected that a significant percentage of compounds found active in the miR-21 FLuc assay would be FLuc inhibitors, the library was screened for activity against FLuc using a biochemical assay of purified FLuc and KM concentrations of FLuc substrates (D-luciferin and ATP).
NCGC Assay Protocol Summary: Reagents: 50mM Tris acetate, pH 7.5; 10mM Mg acetate; 10uM D-luciferin (Sigma #L9504); 10uM ATP; 0.01% Tween-20; 0.05% BSA; 10nM P. pyralis luciferase (Sigma #L9506) Control compounds used were two known firefly luciferase inhibitors (compounds (2) and (5) in Auld et al., 2010), and DMSO. […]

Sequence of Luciferin 4-monooxygenase (Photinus pyralis) (P08659 whole entry, looked up): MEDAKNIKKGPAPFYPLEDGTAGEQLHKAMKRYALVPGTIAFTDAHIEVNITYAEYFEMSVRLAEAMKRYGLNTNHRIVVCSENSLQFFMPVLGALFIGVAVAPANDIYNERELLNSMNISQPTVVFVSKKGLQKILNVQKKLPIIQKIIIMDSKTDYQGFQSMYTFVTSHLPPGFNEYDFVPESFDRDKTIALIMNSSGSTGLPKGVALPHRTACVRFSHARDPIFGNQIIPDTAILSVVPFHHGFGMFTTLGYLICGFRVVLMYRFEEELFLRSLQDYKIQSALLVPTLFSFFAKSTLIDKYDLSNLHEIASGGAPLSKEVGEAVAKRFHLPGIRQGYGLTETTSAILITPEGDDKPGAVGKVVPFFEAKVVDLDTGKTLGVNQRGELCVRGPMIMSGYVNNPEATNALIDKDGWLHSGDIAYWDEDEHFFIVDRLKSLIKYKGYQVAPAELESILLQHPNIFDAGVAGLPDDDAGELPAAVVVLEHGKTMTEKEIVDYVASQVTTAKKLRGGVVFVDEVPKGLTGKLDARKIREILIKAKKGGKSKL

SMILES	activity change, negative = inhibition	Potency
Cc1ccc(Cl)cc1NC(=O)COC(=O)CC(C)(C)C	-2.2% (inactive)	
CCC(=O)Nc1cccc(-c2nc3cc(C)ccc3o2)c1		2.69 µM (active)
CN(C)c1ccc(-c2nnc(-c3cccnc3)o2)cc1		9.53 µM (active)
O=C(COC(=O)CCCNC(=O)c1ccc(Cl)cc1)Nc1cc(Cl)ccc1Cl		16.9 µM (active)
COc1cccc(/C=C/C(=O)OCC(=O)N2CCN(c3ccccc3)CC2)c1	-1.28% (inactive)	
Cc1ccc(-n2c3nc(=O)[nH]c(=O)c-3cc3c(Cl)cccc32)cc1	-3.15% (inactive)	
O=C(CCc1nnc2ccc(NCc3ccco3)nn12)Nc1cc(F)ccc1F	-1.74% (inactive)	
COc1cc(C(=O)OCC(=O)NC(C)CCc2ccccc2)cc(OC)c1OC (centres undefined)	-0.439% (inactive)	
Cn1nc(-c2ccccc2)c(-c2ccccc2)c(C(=O)Nc2ccc(S(N)(=O)=O)cc2)c1=O	-7.51% (inactive)	
COc1ccc(C)cc1NC(=O)CCc1c(C)nn(-c2ccc(N3CCOCC3)nn2)c1C	-14.2% (inactive)	
COc1ccc(/C=N/NC(=O)C2CC2)c(OC)c1OC	-6.25% (inactive)	
Oc1c(CN2CCCC2)cc(COCc2ccccc2)c2cccnc12	1.01% (inactive)	
C/C(=N\c1nc2ccccc2n1C)c1cc(Cl)ccc1O	1.93% (inactive)	
Cc1cccc(NC(=O)Cn2cc(S(=O)(=O)Cc3ccccc3Cl)c3ccccc32)c1	-16.8% (inactive)	
COc1ccccc1C(=O)NCCC(=O)N(C)Cc1cccnc1	-1.3% (inactive)	
COc1ccc(C(=O)Nc2cccc(S(C)(=O)=O)c2)cc1		16.9 µM (active)
O=C(C1CCC(Cn2c(=O)c3sccc3n(Cc3ccccc3F)c2=O)CC1)N1CCCCC1 (centres undefined)	-10.1% (inactive)	
CCc1ccccc1NC(=O)c1ccc2nc(CCc3ccccc3)oc2c1	-22.5% (inactive)	
Cc1ccc(C(=O)/C=C/Nc2ccc(S(=O)(=O)Nc3onc(C)c3C)cc2)cc1		15.1 µM (active)
CCOC(=O)c1c(C)[nH]c(CCC(=O)NCCCN2CCN(c3cc(C)ccc3C)CC2)c1C	1.17% (inactive)	
CC(=O)Nc1cccc(/C(C)=N/NC(=O)c2c(-c3ccccc3Cl)noc2C)c1	-2.43% (inactive)	
Cn1c(C(=O)N2CCC(C(=O)N3CCN(c4ccccc4)CC3)CC2)cc2sccc21	-7.63% (inactive)	
C/C(=N\NC(=O)c1ccc2ccccc2c1)c1cccnc1		19 µM (active)

SMILES	activity change, negative = inhibition	Potency
COc1ccc(Cn2cccc(NC(=O)Nc3ccc(C#N)cc3)c2=O)cc1	-0.943% (inactive)	
Cc1nnc(N/N=C/c2ccccn2)[nH]c1=O	-4.55% (inactive)	
CCC(=O)Nc1ccc(C)cc1-c1nc2ccccc2n(Cc2ccccc2)c1=O	-1.05% (inactive)	
Cc1cc(NC(=O)COc2ccc(Cl)cc2Cl)n(CCC#N)n1		19 µM (active)
Cc1cc(C)n(CC(=O)Nc2ccc([N+](=O)[O-])cc2)n1	0.707% (inactive)	
Cc1oc2ccc(O)c(CN3CCOCC3)c2c1C(=O)Nc1cccc(Cl)c1C	-1.52% (inactive)	
CCCc1nn2c(=O)cc(COC(=O)c3ccc(NC(=O)C(C)Oc4ccccc4)cc3)nc2s1 (centres undefined)	-6.12% (inactive)	
Cc1ccc(CN2CCc3nc(N4CCN(C)CC4)ncc3C2)cc1	-1.97% (inactive)	
COc1cccc(C(=O)Nc2nnc(S(=O)(=O)N(C)c3ccccc3)s2)c1	-19.1% (inactive)	
COc1ccc(OC)c(Nc2nc3ccccc3n3cnnc23)c1	-12.2% (inactive)	
Cc1ccc2nc3c(cc(C(=O)NC4CCCCC4)c(=N)n3C(C)C)c(=O)n2c1	-2.1% (inactive)	
O=C(NC1CCN(Cc2ccccc2)CC1)c1ccc(Cn2c(=O)c3ccccc3n(Cc3cccc(F)c3)c2=O)cc1	-5.59% (inactive)	
Cc1ccc(-n2nc(CO)c(C(=O)NCCc3ccccc3)n2)cc1	-0.322% (inactive)	
COc1ccc2c(c1)C(NS(=O)(=O)OCC(Cl)(Cl)Cl)CCC2 (centres undefined)	-1.13% (inactive)	
CC1CCN(c2nc3ccc(C(=O)N4CCN(c5ccccc5)CC4)cc3s2)CC1		23.9 µM (active)
CCCCc1ccc(NS(=O)(=O)c2cccc(C(=O)N3CCCN(C)CC3)c2)cc1	-0.803% (inactive)	
CCn1c(COc2cccc(OC)c2)nnc1SCC(=O)N1CCOCC1	6.62% (inactive)	
COc1ccc(-c2onc(C)c2C)cc1S(=O)(=O)NCCc1ccccc1	-11.2% (inactive)	
Cc1nnc(NC(=O)C(c2ccccc2)c2ccccc2)s1	-1.25% (inactive)	
Cn1c(=O)c2sccc2n2c(CCC(=O)NCc3ccccc3Cl)nnc12	-5.43% (inactive)	
O=C(CSc1nnc(CNC(=O)c2ccccc2)n1-c1ccc(F)cc1)Nc1ccccc1F	-5.85% (inactive)	
Cc1nc(CNS(=O)(=O)c2cccnc2)cs1	0.166% (inactive)	
Cc1ccc(C(=O)COC(=O)CCN2C(=O)C3C4CC(C(Br)C4Br)C3C2=O)cc1 (centres undefined)	1.77% (inactive)	

SMILES	activity change, negative = inhibition	Potency
COc1ccc(NC(=O)COC(=O)c2ccncc2)c(OC)c1	-0.378% (inactive)	
CCc1cccc(-n2nnc(-c3nsc(NC(=O)c4ccc(C)cc4)n3)c2C)c1	-2.73% (inactive)	
Nc1[nH][nH]c(=O)c1N=Nc1ccc2c(c1)OCO2		13.5 µM (active)
CC(C)[C@H](NC(=O)OCc1ccccc1)C(=O)OCc1ccccc1	-0.684% (inactive)	
COc1ccc(NC(=O)c2cccc3c2C(=O)N(CC2CCCO2)C3)cc1OC (centres undefined)		26.9 µM (active)
CCN(CC(=O)Nc1ccccc1OC)C(=O)CC1CC2CCC1C2 (centres undefined)	-0.227% (inactive)	
CC(OC(=O)c1ccc(NS(=O)(=O)c2ccc3[nH]c(=O)[nH]c3c2)cc1)C(=O)Nc1cccc(Cl)c1Cl (centres undefined)	2.36% (inactive)	
Cc1nc2ccccc2c(=O)n1NC(=O)c1ccccc1	-1.41% (inactive)	
O=C(Nc1ccc(-c2nc3cc(NC(=O)c4ccccc4Cl)ccc3o2)cc1)c1ccccc1Cl	-2% (inactive)	
CC1=NNC(=O)C1CCC(=O)N/N=C\c1cccc(Cl)c1 (centres undefined)	5.5% (inactive)	
CCOc1cc(-c2nnc(SCC(=O)NC3CCCCC3)nc2-c2ccc(OC)c(OCC)c2)ccc1OC	2.92% (inactive)	
CC(=O)Nc1cccc(Nc2nc(-c3cccs3)nc3ccccc23)c1		23.9 µM (active)
Cc1nc(-c2ccccc2)sc1-c1nc(-c2ccccc2)ncc1S(=O)(=O)c1ccccc1	0.487% (inactive)	
Cc1ccc(NC(=O)CSc2nc(CSc3ccc(C)cc3)cc(=O)[nH]2)cc1		21.3 µM (active)
O=S(=O)(/C=C/c1ccccc1)N1CCNCC1	0.651% (inactive)	
Cn1c(=O)c2c(nc(SCC(=O)Nc3ccc(F)cc3)n2Cc2ccccc2)n(C)c1=O	1.13% (inactive)	
COc1ccccc1-c1sc2ccccc2c1-c1ccc(Br)nc1	4.94% (inactive)	
Cc1cc(C)c(C#N)c(N2CCC(C(N)=O)CC2)n1	2.33% (inactive)	
O=C(CCNC(=O)c1ccccc1Cl)NCc1ccco1	1.33% (inactive)	
CC1=NN(C(=O)CCCc2ccccc2)C(O)(C(F)(F)F)C1 (centres undefined)	4.59% (inactive)	
NC(=O)c1c(Nc2nc3c(F)cccc3s2)sc2c1CCCC2	-11.7% (inactive)	
CCC(=O)N1CCc2cc(Br)cc(S(=O)(=O)Nc3ccc(C)cc3C)c21	-2.76% (inactive)	
COc1cccc(CNC(=O)CN2C(=O)CCc3cc(S(=O)(=O)N4CCOCC4)ccc32)c1	-4.52% (inactive)	
